Assay results from PubChem BioAssay (NCATS).
Results filed as inconclusive are left out. Where a call stands in place of a potency, no number is given. Active and inactive are the calls of the source. Calls come from the whole dose curve; as a rule, active = well fitted curve in the direction sought with a large enough effect; inconclusive = small, poorly fitted or top-dose-only effect, or another doubt; inactive = no such curve, though single readings can be large or run the other way.

target: Glucagon-like peptide 1 receptor (Homo sapiens) (UniProt P43220); assay: qHTS of GLP-1 Receptor Agonists: LOPAC Validation (AID 624148); settings: GLP-1R agonist cell assay; series mostly up to 46.1 µM
How it was run: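 HEK293 cells stably co-expressing GLP-1R and a cAMP-responsive luciferase reporter, plated 12 hours before compound, then incubated 4-6 hr at 37 deg C. Luminescence read 12 min after detection reagent.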
Potency is the fitted concentration of half-maximal effect.

Sequence of Glucagon-like peptide 1 receptor (Homo sapiens) (P43220 whole entry, looked up): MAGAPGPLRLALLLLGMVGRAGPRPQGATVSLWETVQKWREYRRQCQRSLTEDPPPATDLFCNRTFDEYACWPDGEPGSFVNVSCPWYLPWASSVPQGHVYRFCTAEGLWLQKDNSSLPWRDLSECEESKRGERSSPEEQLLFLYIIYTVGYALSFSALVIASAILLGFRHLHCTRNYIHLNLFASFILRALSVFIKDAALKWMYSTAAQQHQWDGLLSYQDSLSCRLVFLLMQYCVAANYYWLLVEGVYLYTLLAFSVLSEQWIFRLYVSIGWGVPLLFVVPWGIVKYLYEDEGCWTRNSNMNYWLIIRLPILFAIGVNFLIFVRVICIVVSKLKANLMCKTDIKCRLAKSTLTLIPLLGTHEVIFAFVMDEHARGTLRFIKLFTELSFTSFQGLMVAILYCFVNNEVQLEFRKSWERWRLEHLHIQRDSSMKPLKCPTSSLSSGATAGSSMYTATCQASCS

Structure (SMILES) | Potency
O=C(Nc1ccc([N+](=O)[O-])cc1Cl)c1cc(Cl)ccc1O | inactive
OCCN1CCN(CCCN2c3ccccc3Sc3ccc(C(F)(F)F)cc32)CC1 | inactive
O=C(c1ccc(F)cc1)C1CCN(CCn2c(=O)[nH]c3ccccc3c2=O)CC1 | inactive
CCc1cccc2c3c([nH]c12)C(CC)(CC(=O)O)OCC3 (stereo not drawn) | inactive
CCCCc1oc2ccccc2c1C(=O)c1cc(I)c(OCCN(CC)CC)c(I)c1 | inactive
CCOC(=O)C(C)(C)Oc1ccc(Cl)cc1 | inactive
CCOC(=O)c1ncn2c1CN(C)C(=O)c1cc(F)ccc1-2 | inactive
COc1ccc(C2CNC(=O)C2)cc1OC1CCCC1 (stereo not drawn) | 46.1 nM (active)
CC(C)Cc1ccc(C(C)C(=O)O)cc1 (stereo not drawn) | inactive
Cc1ccccc1N1C(=O)c2cc(S(N)(=O)=O)c(Cl)cc2NC1C (stereo not drawn) | inactive
Cc1ccc(C(=O)Nc2ccc(S(=O)(=O)O)c3cc(S(=O)(=O)O)cc(S(=O)(=O)O)c23)cc1NC(=O)c1cccc(NC(=O)Nc2cccc(C(=O)Nc3cc(C(=O)Nc4ccc(S(=O)(=O)O)c5cc(S(=O)(=O)O)cc(S(=O)(=O)O)c45)ccc3C)c2)c1 | inactive
CN1CCN2c3ccccc3Cc3ccccc3C2C1 (stereo not drawn) | inactive
Cn1c(=O)c2c(ncn2C)n(C)c1=O | inactive
O=c1c(-c2ccc(O)cc2)coc2cc(O)cc(O)c12 | inactive
CC1COc2c(N3CCN(C)CC3)c(F)cc3c(=O)c(C(=O)O)cn1c23 (stereo not drawn) | inactive
NC(CO)C(=O)NNCc1ccc(O)c(O)c1O (stereo not drawn) | inactive
COc1nc(C)nc(Cl)c1NC1=NCCN1 | inactive

Structure (SMILES) | Potency
CCC1(c2ccccc2)C(=O)NCNC1=O | inactive
NS(=O)(=O)c1cc2c(cc1Cl)NCNS2(=O)=O | inactive
COc1ccccc1N1CCN(CC(O)COc2cccc3ccccc23)CC1 (stereo not drawn) | inactive
COc1ccc2[nH]cc(CCNC(C)=O)c2c1 | inactive
COc1ccccc1OCCNCC(O)COc1cccc2[nH]c3ccccc3c12 (stereo not drawn) | inactive
O=C1Cc2cc(CCN3CCN(c4nsc5ccccc45)CC3)c(Cl)cc2N1 | inactive
Cn1ccc2cc3c(cc21)CCN3C(=O)Nc1cccnc1 | inactive
CCN1CCCC1CNC(=O)c1cc(S(=O)(=O)CC)c(N)cc1OC (stereo not drawn) | inactive
CCOC(=O)Nc1ccc(NCc2ccc(F)cc2)nc1N | inactive
COc1ccccc1OCC(O)CN1CCN(CC(=O)Nc2c(C)cccc2C)CC1 (stereo not drawn) | inactive
Nc1ccn([C@H]2CC[C@@H](CO)O2)c(=O)n1 | inactive
Cn1c(=O)c2[nH]cnc2n(C)c1=O | inactive
NC12CC3CC(CC(C3)C1)C2 | inactive
Clc1ccc2nsnc2c1NC1=NCCN1 | inactive
Clc1ccccc1C(c1ccccc1)(c1ccccc1)n1ccnc1 | inactive
CN(C)CCCN1c2ccccc2CCc2ccc(Cl)cc21 | inactive
